ELG1 DNA repair = qHTS screen for small molecules that inhibit ELG1-dependent DNA repair in human embryonic kidney (HEK293T) cells expressing luciferase-tagged ELG1; Potency, µM (doses to about 46.1 µM), for the others: at the top dose activity change, negative = inhibition, hits mostly inhibitors; hit rate 2.3% among 330,000; HEK293T ELG1-luciferase reporter, luminescence, 16 h; DNA damage induced by 5-fluorouridine; note: % is set by controls: 0 for no effect and ±100 for the full control effect; nearly all actives have a fitted effect of over 55% in size
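DMSO vehicle served as the neutral condition. Each well held 2,000 cells given 5-fluorouridine plus compound; after 16 hr at 37 °C/5% CO2, ONE-Glo was added and luciferase measured 30 min later.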
KB-3-1 cytotox = qHTS assay for MDR1-selective chemotherapeutics: Primary screen using the parental adenocarcinoma cell KB-3-1. KB-3-1 viability, CellTiter-Glo ATP luminescence, 72 h. Potency, µM (doses to about 46.1 µM), usual class: cytotoxic. hit rate 1.4% among 400,000; note: % is set by controls: 0 for no effect and ±100 for the full control effect; nearly all actives have a fitted effect of over 60% in size
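Screening of KB-3-1 cells (DMEM, 10% FBS, phenol-red free) ran from lowest to highest compound concentration; after 72 h at 37 °C viability was read luminescently and curves fitted.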
KB-V1 MDR tox = qHTS assay for MDR1-selective chemotherapeutics: Primary screen using the drug-selected MDR subline cells KB-V1; KB-V1 MDR cells viability, CellTiter-Glo, 72 h; Potency, µM (highest dose often 46.1 µM), most hits filed as cytotoxic; hit rate 3.4% among 400,000; note: % is set by controls: 0 for no effect and ±100 for the full control effect; nearly all actives have a fitted effect of over 60% in size
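Luminescent ATP read-out (CellTiter-Glo, 10 min) measures survival of drug-selected KB-V1 MDR cells after 72 h, 37 degrees C compound exposure. Medium: phenol-red-free DMEM, 10% FBS. Values from fitted concentration-response curves.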
SW480 rereplic = A quantitative high throughput screen for small molecules that induce DNA re-replication in SW480 colon adenocarcinoma cells; SW480 DNA re-replication, Hoechst DNA content imaging, 48 h; Potency, µM (series often up to 46.1 µM), for the others: top-dose re-replication activation, most hits filed as activators; hit rate 1.8% among 340,000; AID 624297, 2012; note: % of control where 0% means no effect; nearly all actives have a fitted effect of over 55% in size
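Quantitative HTS format with DMSO vehicle controls; 48 hr drug incubation at 37 C, then 40 min Hoechst staining and scanning imager measurement at 405 nm excitation.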
MCF10A rereplic = A quantitative high throughput screen for small molecules that induce DNA re-replication in MCF 10a normal breast cells; MCF 10A DNA re-replication, Hoechst nuclear intensity, 48 h; Potency, µM (series often up to 46.1 µM), without a hit: top-dose activity, positive = re-replication, usual class: activators; hit rate 2.9% among 350,000; note: % of control where 0% means no effect; nearly all actives have a fitted effect of over 50% in size
* marks the source's active call; other numbers are inactive results. A selection: hits, their analogues and other compounds. The true share with any hit is near 8.1%. Calls come from the whole dose curve; as a rule, active = well fitted curve in the direction sought with a large enough effect; inconclusive = small, poorly fitted or top-dose-only effect, or another doubt; inactive = no such curve, though single readings can be large; an effect the other way counts as inactive or inconclusive. Potency is the fitted concentration of half-maximal effect.

For O=C(O)c1ccccc1-c1ccccc1C(=O)NNc1ccccc1 the results were ELG1 DNA repair -3%, KB-3-1 cytotox inactive, KB-V1 MDR tox inactive, SW480 rereplic 18µM* and MCF10A rereplic 3%.
Screening CN(C(=O)COc1ccccc1C(=O)Nc1ccccc1)c1ccccc1 returned KB-3-1 cytotox inactive and KB-V1 MDR tox inactive.
COc1ccc2cc(C(=O)C3CCCN(C(=O)CCc4cnn(C)c4)C3)ccc2c1 (configuration not stated) was read as ELG1 DNA repair inconclusive, KB-3-1 cytotox inactive, KB-V1 MDR tox inactive, SW480 rereplic -6% and MCF10A rereplic -5%.
CCCc1nnc(NC(=O)CCC(=O)N2CCN(Cc3ccc(OC)c(F)c3)CC2)s1 was read as ELG1 DNA repair 4%, KB-3-1 cytotox inactive, KB-V1 MDR tox inactive, SW480 rereplic -1% and MCF10A rereplic 8%.
`O=[N+]([O-])/C=C\c1ccc(N2CCCC2)c(F)c1` gave ELG1 DNA repair inconclusive, KB-3-1 cytotox inconclusive, KB-V1 MDR tox inconclusive, SW480 rereplic 18µM* and MCF10A rereplic 18µM*.
Screening COC(=O)c1cc(CSc2nnc(-c3ccccc3)c(-c3ccccc3)n2)oc1C returned ELG1 DNA repair 21µM*, KB-3-1 cytotox inactive, KB-V1 MDR tox inconclusive, SW480 rereplic inconclusive and MCF10A rereplic inconclusive.
O=C(c1[nH]c(C(F)(F)F)nc1-c1ccccc1)N1CCN(c2cccc(C(F)(F)F)n2)CC1 was read as KB-3-1 cytotox 5.2µM* and KB-V1 MDR tox inconclusive.
Screening O=C(NCCc1csc(-c2cccnc2)n1)c1ccc(Br)o1 returned ELG1 DNA repair 12µM*, KB-3-1 cytotox inactive, KB-V1 MDR tox inactive, SW480 rereplic -4% and MCF10A rereplic 9%.
COc1ccc(C)cc1NC(C)C(=O)c1c[nH]c2ccccc12 (configuration not stated) was read as KB-3-1 cytotox inactive and KB-V1 MDR tox inactive.
CCN(CC(=O)Nc1ccc2c(c1)OCCO2)CC(=O)Nc1ccc2c(c1)OCO2 was read as ELG1 DNA repair inconclusive, KB-3-1 cytotox inactive, KB-V1 MDR tox inactive, SW480 rereplic 1% and MCF10A rereplic -9%.
For COC(=O)c1ccc(CN(c2ccccn2)S(=O)(=O)c2ccccc2)cc1 the results were ELG1 DNA repair 2%, KB-3-1 cytotox inactive, KB-V1 MDR tox inactive, SW480 rereplic -3% and MCF10A rereplic 17%.
`Cc1ccc(N(CC(=O)NC2CCCCCC2)S(=O)(=O)c2c(C)nn(C)c2C)cc1` gave ELG1 DNA repair -1%, KB-3-1 cytotox inactive, KB-V1 MDR tox 9.2µM*, SW480 rereplic -2% and MCF10A rereplic 25%.
`CCN(C(=O)CN1C(=O)NC2(CCc3ccccc32)C1=O)C1CCCCC1` (configuration not stated) gave ELG1 DNA repair 3%, KB-3-1 cytotox inactive, KB-V1 MDR tox inactive, SW480 rereplic -5% and MCF10A rereplic 3%.
c1ccc(-c2nn(-c3ccccc3)[n+](-c3ccccc3)n2)cc1 was read as KB-3-1 cytotox 7.3µM*, KB-V1 MDR tox inactive, SW480 rereplic 9% and MCF10A rereplic 12%.
`CCCN(CC1CC1)C(=O)CSc1nnc(-c2cc(-c3cccs3)nc3ccccc23)o1` gave ELG1 DNA repair 9.2µM*, KB-3-1 cytotox inactive, KB-V1 MDR tox inactive, SW480 rereplic 1% and MCF10A rereplic -7%.
`COC(=O)C[C@H]1C[C@H]2c3cc(NC(=O)Nc4ccc(F)cc4)ccc3O[C@H]2[C@@H](CO)O1` gave KB-3-1 cytotox inactive and KB-V1 MDR tox inactive.
Screening COc1ccc(NC(=O)[C@@H]2CC=C[C@@H]3CCN(C4CC4)C(=O)[C@@H]32)cc1 returned KB-3-1 cytotox inactive and KB-V1 MDR tox inactive.
For C=CCN=C1CCCc2c1[nH]c1ccc(C)cc21 the results were ELG1 DNA repair inconclusive, KB-3-1 cytotox 6.5µM*, KB-V1 MDR tox 3.3µM*, SW480 rereplic 0% and MCF10A rereplic -10%.

Screens from PubChem BioAssay.
